In all, about 33,000 sequences were measured (“E-score (-0.5 to 0.5)”: median about -0.0014, highest 2% from about 0.25 on). For the sample, the highest values were picked, then their nearest neighbours and some sequences at random.

The assay addresses T1, Cad1 (UniProt P24813).
T1 sequence: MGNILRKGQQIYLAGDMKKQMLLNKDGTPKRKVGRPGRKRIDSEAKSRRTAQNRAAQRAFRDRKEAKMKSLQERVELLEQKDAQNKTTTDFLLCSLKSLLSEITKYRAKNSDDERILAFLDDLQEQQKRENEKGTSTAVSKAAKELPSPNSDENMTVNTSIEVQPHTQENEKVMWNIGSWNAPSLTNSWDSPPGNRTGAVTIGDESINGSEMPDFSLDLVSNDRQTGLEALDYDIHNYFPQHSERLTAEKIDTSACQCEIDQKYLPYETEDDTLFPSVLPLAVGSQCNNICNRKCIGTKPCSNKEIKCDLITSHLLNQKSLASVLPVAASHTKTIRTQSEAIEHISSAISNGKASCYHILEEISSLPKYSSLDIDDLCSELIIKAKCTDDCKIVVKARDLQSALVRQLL
Briefly: PBM E-score (8-mer binding enrichment) (E-score (-0.5 to 0.5)); higher = stronger / more preferred TF binding. The following applies: protein concentration: 100 nM; construct: GST-full length. The protocol: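 Universal 'all 10-mer' protein binding microarrays (Agilent AMADID 015681) probed with GST-tagged S. cerevisiae TFs (full-length or DBD) made by in vitro transcription/translation (PURExpress), about 100-200 nM. Bound TF was detected with fluorescent anti-GST. Each ungapped 8-mer (which stands for itself and its reverse complement) is scored by the PBM enrichment score (E-score), a modified Wilcoxon-Mann-Whitney statistic from -0.5 to +0.5, computed with the Universal PBM Analysis Suite. Scale: above 0.35 generally sequence-specific binding.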
With CCAATCGC, the “PBM E-score” value is 0.0869.

With CTACTACA, the “PBM E-score” value was 0.196.

With CTTGGTAA, the “PBM E-score” value was 0.0981.

With GACGTATC, the “PBM E-score” value is -0.107.

As for ATTCGTTC, the “PBM E-score” value was 0.09.

As for TATAGGAA, the “PBM E-score” value is 0.127.

With ATCCGCCA, the “PBM E-score” value was found to be 0.0883.

With GTCGGTGA, the “PBM E-score” value is -0.13.

As to ATATCAAG, the “PBM E-score” value turned out to be 0.251.

Regarding ATTCCCCG, the “PBM E-score” value stood at -0.0432.

AGCACACT: the “PBM E-score” value amounted to -0.0625.

With ACAGAAAG, the “PBM E-score” value was determined as -0.0964.

As for AGGATAGA, the “PBM E-score” value was -0.0415.

Consider CGAACCGA, for which the “PBM E-score” value stood at 0.262.

In the case of AATCTAGG, the “PBM E-score” value is 0.00096.

For the sequence AATATATT, the “PBM E-score” value stood at 0.322.

In the case of ATGCATCG, the “PBM E-score” value is 0.114.

Take ATATACTA: the “PBM E-score” value amounted to 0.259.

Consider ATATAATA, for which the “PBM E-score” value is 0.261.

In the case of CTAGCTAC, the “PBM E-score” value turned out to be -0.0695.

Take CCTCAACA: the “PBM E-score” value turned out to be 0.0958.

Consider CCAATTGG, for which the “PBM E-score” value worked out at 0.263.

Take CATCCTCG: the “PBM E-score” value is 0.0642.

For the sequence CACTAATG, the “PBM E-score” value stood at -0.0516.

For GGTCGACA, the “PBM E-score” value was found to be 0.0882.

In the case of CCCCTATA, the “PBM E-score” value came to -0.144.

For the sequence CTTAATTC, the “PBM E-score” value is 0.177.

For the sequence CTGATTTA, the “PBM E-score” value was determined as 0.0612.

Regarding ACAAGAAC, the “PBM E-score” value was 0.251.

Regarding GAACGGAA, the “PBM E-score” value was found to be -0.0319.

ATCGATTG: the “PBM E-score” value was 0.299.

As to AACTCCGT, the “PBM E-score” value was 0.0805.

For the sequence AGCACTAC, the “PBM E-score” value is -0.0732.

On to CAACAAGA, for which the “PBM E-score” value is -0.0155.

With TTCCGGAA, the “PBM E-score” value was 0.316.

Turning to AATTCCAG, the “PBM E-score” value is 0.257.

As to GCTGGGCC, the “PBM E-score” value turned out to be -0.297.

On to AACCGCGA, for which the “PBM E-score” value stood at 0.287.

Consider ATGGCCAC, for which the “PBM E-score” value is -0.21.

With ACGTACTC, the “PBM E-score” value was -0.0542.

Take ACCGGAAA: the “PBM E-score” value was found to be 0.135.

In the case of AGTCCAGC, the “PBM E-score” value was -0.112.

For the sequence CGATACAA, the “PBM E-score” value turned out to be 0.0958.

For the sequence AAGTTGGT, the “PBM E-score” value was found to be 0.252.

For GCCGCGGA, the “PBM E-score” value stood at -0.00234.

Take AGTGATTA: the “PBM E-score” value turned out to be 0.287.

Regarding AATACACT, the “PBM E-score” value came to 0.158.

For the sequence TGTGACAA, the “PBM E-score” value was 0.0395.

ATTATTAC: the “PBM E-score” value was 0.0832.

Take CCGTATTC: the “PBM E-score” value was -0.0178.

With AAGAACCA, the “PBM E-score” value amounted to -0.00253.

As to AGAAAATC, the “PBM E-score” value turned out to be -0.0518.

As for CAATCGCA, the “PBM E-score” value is 0.00664.

As for GTTATTAA, the “PBM E-score” value was found to be 0.291.

With AATGCGCG, the “PBM E-score” value is 0.305.

As for AATGTAAC, the “PBM E-score” value amounted to 0.0359.

On to ATACGTAT, for which the “PBM E-score” value was 0.298.

Consider ACGAACAA, for which the “PBM E-score” value worked out at 0.184.

Consider CGCTGACG, for which the “PBM E-score” value was 0.0393.

As for GTGCTCTA, the “PBM E-score” value amounted to -0.119.

With ATGTTTTA, the “PBM E-score” value is 0.0134.

For the sequence CTGGCTAC, the “PBM E-score” value amounted to -0.259.

For the sequence ACGGCGTA, the “PBM E-score” value worked out at 0.0105.

With GGCATTGA, the “PBM E-score” value was determined as -0.0489.

Regarding CTAGTAAA, the “PBM E-score” value stood at 0.0669.

Turning to ATTATTCC, the “PBM E-score” value was determined as 0.131.

On to ACCCATGA, for which the “PBM E-score” value stood at -0.0855.

Consider AATAGGGT, for which the “PBM E-score” value is 0.0291.

With ATAGGTGA, the “PBM E-score” value is -0.0537.

Regarding ATCGCGCG, the “PBM E-score” value was 0.282.

With AAGTAACG, the “PBM E-score” value is -0.0002.

In the case of TACATGTA, the “PBM E-score” value is 0.27.

With CAGCGCTG, the “PBM E-score” value worked out at 0.263.

Regarding AAATCCTC, the “PBM E-score” value was -0.0802.

Consider ATGAACGG, for which the “PBM E-score” value was -0.0252.

For GTAGGAGA, the “PBM E-score” value was found to be -0.124.

Regarding ACACCCGA, the “PBM E-score” value is 0.134.

TTAGCTAA: the “PBM E-score” value came out at 0.298.

On to ACACTAAA, for which the “PBM E-score” value was 0.144.

For the sequence CAAGCTTG, the “PBM E-score” value is -0.294.

On to GCTGATTA, for which the “PBM E-score” value amounted to 0.378.

Consider ACTGGAGG, for which the “PBM E-score” value is 0.0173.

As to ATTATCGG, the “PBM E-score” value is 0.0117.

Turning to GAATTCGC, the “PBM E-score” value is -0.0565.

For CCAGGGCG, the “PBM E-score” value was -0.18.

Turning to CATTTTTC, the “PBM E-score” value is 0.124.

Turning to CATATTAA, the “PBM E-score” value worked out at 0.272.

With AAGTGCTA, the “PBM E-score” value was determined as -0.257.

For AGAGAATA, the “PBM E-score” value turned out to be 0.0902.

Turning to AGCACTAA, the “PBM E-score” value amounted to 0.094.

CTGTCGAC: the “PBM E-score” value worked out at -0.0383.

In the case of AGTGCGTC, the “PBM E-score” value came out at -0.0502.

On to ATGCGCAT, for which the “PBM E-score” value amounted to 0.334.

Take ATAGCCCA: the “PBM E-score” value came to 0.062.

On to GGGGATGA, for which the “PBM E-score” value was -0.094.

Regarding CCATTGTC, the “PBM E-score” value is 0.00119.

In the case of AAAATTCT, the “PBM E-score” value turned out to be -0.00425.

Take CCGCGCGG: the “PBM E-score” value stood at 0.417.

In the case of AGACTTCG, the “PBM E-score” value stood at -0.0445.

With GTAATCAC, the “PBM E-score” value was 0.229.

As to GCTCGCTA, the “PBM E-score” value was found to be -0.0118.

ACACAGCA: the “PBM E-score” value was 0.076.

In the case of AAGACCTT, the “PBM E-score” value stood at -0.0766.

As for CTATTACC, the “PBM E-score” value is -0.0596.

Take TAATATCA: the “PBM E-score” value stood at 0.167.

ATAGATTG: the “PBM E-score” value was 0.0192.

Consider CCCAAAAA, for which the “PBM E-score” value was -0.0252.

As to ATGCCTTA, the “PBM E-score” value was -0.158.

For the sequence CGAGACCA, the “PBM E-score” value was -0.0428.

Source of the values: the supplement of paper PMC3334620.
